This is a sample that favours compounds with a hit; in the whole collection about 5% have one here.
ALR H2O2 inh – blocks human ALR sulfhydryl oxidase activity; AID 485317; inhibition, % (test concentration not listed); P55789; purified ALR, DTT oxidation, H2O2 HRP-luminol luminescence; actives 3.8% (n = 290,000);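 active = mean replicate inhibition above about 79%, with every replicate also reaching it, limit read from the data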
PREPL inh – inhibitors of human prolyl oligopeptidase-like enzyme PREPL. recombinant PREPL, fluorescence polarization activity-based probe. inhibition, % at 5.96 µM. actives 0.68% (n = 320,000); in the data active = inhibition above about 43%
Target sequence (Q4J6C6 whole entry, looked up): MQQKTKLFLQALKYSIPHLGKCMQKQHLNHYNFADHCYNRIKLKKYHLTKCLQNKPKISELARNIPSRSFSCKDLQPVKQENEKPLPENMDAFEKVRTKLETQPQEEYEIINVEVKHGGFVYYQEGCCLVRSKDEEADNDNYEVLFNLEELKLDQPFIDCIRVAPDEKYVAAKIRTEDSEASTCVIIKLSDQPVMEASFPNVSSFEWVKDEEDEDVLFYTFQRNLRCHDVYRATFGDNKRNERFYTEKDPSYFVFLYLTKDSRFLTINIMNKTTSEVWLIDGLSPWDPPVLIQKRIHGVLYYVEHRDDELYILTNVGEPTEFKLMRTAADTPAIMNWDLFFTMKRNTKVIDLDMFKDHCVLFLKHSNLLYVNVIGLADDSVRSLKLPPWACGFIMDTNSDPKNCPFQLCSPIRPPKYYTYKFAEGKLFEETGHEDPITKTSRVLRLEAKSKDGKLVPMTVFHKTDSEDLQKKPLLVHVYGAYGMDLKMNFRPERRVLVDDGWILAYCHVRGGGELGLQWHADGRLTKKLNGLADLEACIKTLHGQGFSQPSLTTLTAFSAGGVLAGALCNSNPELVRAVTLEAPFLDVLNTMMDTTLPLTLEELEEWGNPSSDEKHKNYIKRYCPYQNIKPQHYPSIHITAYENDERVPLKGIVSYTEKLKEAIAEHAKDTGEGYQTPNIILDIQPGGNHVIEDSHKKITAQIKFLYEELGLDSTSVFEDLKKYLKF
AI-2 QS mod – modulates the Vibrio harveyi AI-2 quorum sensing system. activity change, % at 7.5 µM. Vibrio harveyi JMH597 AI-2 luminescence/OD600 ratio, 9 h; stronger effect = lower value; strain lacks LuxN and CqsS sensors; 0 = neutral-control median. actives 0.4% (n = 300,000); in the data active = activity change below about -75%, passing the limit was not always enough;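 also: luminescence divided by OD600 gain over 9 h not by final OD600 alone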
CHT inh – inhibitors of human choline transporter CHT. Q9GZV3. CHT-expressing cells, membrane potential dye, choline response; stronger effect = lower value. B-score at 10 µM. actives 0.86% (n = 310,000). AID 488975;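 active = B-score over 3 SD under the library average, and starting fluorescence ratio not unusually high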;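 also: choline stimulus applied at its EC90 after an EC20 pre-addition; B-score computed on integrated fluorescence ratio after choline addition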
CHT PAM – allosteric activators of human choline transporter CHT; actives 0.49% (n = 310,000); CHT-expressing cells, membrane potential dye, choline EC20; stronger effect = higher value; LV-AA mutant CHT in HEK293 cells; B-score at 10 µM;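 active = initial fluorescence not abnormally high and integrated response B-score, plate-corrected, over 3 SD above library mean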
Of the large screens only hits and unclear results are named; the others gave an inactive call.

CC1=CC(=Nc2c(C)n(C)n(-c3ccccc3)c2=O)C=C(C)C1=O	ALR H2O2 inh 98.8
Cc1ccc(Cn2ccsc2=NC(=O)COC(=O)c2ccc(NC(=O)CC#N)cc2)cc1	none
Cc1cccn2cc(-c3cccc(S(=O)(=O)N4CCOCC4)c3)nc12	ALR H2O2 inh 96
Cc1ccc(C)c(NC(=S)Nc2ncccc2C)c1	ALR H2O2 inh 79.5
O=C(NCCc1ccccc1)[C@@H]1CC=C[C@@H]2CCN(Cc3ccccc3)C(=O)[C@@H]21	none
CC(=O)O[C@H]1[C@@H](O)[C@H](O)[C@H](Oc2c(O)c(C)c3c4c2[C@@H](C)CC[C@@H]4[C@@H](C)C[C@H]3C=C(C)C)O[C@H]1C	none (no result: AI-2 QS mod, CHT inh, CHT PAM)
CC(=O)Cc1nsc(Nc2ccc(Cl)cc2)n1	none
COc1cc(-c2cc(-c3ccc(O)cc3)nc(N)c2C#N)ccc1O	ALR H2O2 inh 97
CCC(C(=O)OCC(=O)Nc1ccc(SC(F)F)cc1)c1ccccc1 (stereo not given)	AI-2 QS mod -89 (no result: ALR H2O2 inh, PREPL inh, CHT inh, CHT PAM)
CNC(=O)N(O)C1N(/N=C/c2ccc(N(C)C)cc2)C(=S)SC1(C)C (stereo not given)	ALR H2O2 inh 99
CCN1CCN(c2ccc(S(=O)(=O)N3CCOCC3)cc2NC(=O)C(C)Oc2ccc(F)cc2)CC1 (stereo not given)	none (no result: AI-2 QS mod, CHT inh, CHT PAM)
Cc1ccc2nc(/C(C#N)=C\c3cc(O)ccc3[N+](=O)[O-])[nH]c2c1	ALR H2O2 inh 97.9
O=C(O)C(Oc1ccc2cc(-c3ccc(Cl)cc3)c(=O)oc2c1)c1ccccc1 (stereo not given)	none (no result: PREPL inh)
COc1cc(/C=C2\SC(=S)N(NS(=O)(=O)c3ccccc3)C2=O)cc(OC)c1OC	none (no result: ALR H2O2 inh)
COc1ccc(-c2nc(CS(=O)CC(=O)NCCCN3CCCC3)c(C)o2)cc1OC (stereo not given)	ALR H2O2 inh 99
COc1cc(OC)cc(-c2c(-c3ccsc3)c3cc(Br)ccc3n2C)c1	none (no result: AI-2 QS mod, CHT inh, CHT PAM)
COCCOc1ccc(C(F)(F)F)cc1NC(=O)COC(=O)Cc1c[nH]c2ccccc12	none (no result: AI-2 QS mod, CHT inh, CHT PAM)
Cc1ccccc1NS(=O)(=O)c1ccc(OCC(=O)NCc2ccccn2)cc1	none
COc1cc(/C=N/NC(=O)c2cccc(NC(=O)c3ccccc3Cl)c2)ccc1O	ALR H2O2 inh 87.7
O=C(NC(=S)Nc1ccccc1OC(F)F)c1ccc2c(c1)OCO2	none (no result: AI-2 QS mod, CHT inh, CHT PAM)
COc1cc2c(c(OC)c1)C(c1ccncc1)CC(=O)N2 (stereo not given)	none (no result: AI-2 QS mod)
CCOC(=O)C1CCCN(C(=O)c2ccc3c(=O)n(Cc4ccccc4OC)c(=S)[nH]c3c2)C1 (stereo not given)	none
COc1ccc(CNC(=O)COC(=O)c2ccco2)cc1	none (no result: ALR H2O2 inh)
COC(=O)C1(NC(=O)NC2CCCCC2)CCCCC1	none
CCN(CC)CCNc1ncnc2c1sc1nc(N3CCCC3)c3c(c12)CC(C)(C)OC3	none (no result: ALR H2O2 inh)
COC(=O)c1ccc(NC(=O)CSCc2ccccc2)cc1	ALR H2O2 inh 99
COc1ccc(-c2noc(CCC(=O)NCc3ccco3)n2)cc1	none
COc1ccc(-c2cc3nnc(-c4ccccc4)nc3s2)cc1	ALR H2O2 inh 93.8
CCc1ccc(CCC(=O)Nc2ccc(OC)cc2)o1	none
COc1ccc(NC(=S)N2CCN(S(=O)(=O)c3ccccc3)CC2)cc1OC	none (no result: PREPL inh)
CC(C)C[C@H]1CN=C(Nc2ccccc2)N1CC1CCC1	none
CCN(CC)CCNC(=O)c1cc2c(=O)n(C)c3ccccc3c2n1C	none
COc1ccc(-c2nc(CS(=O)CC(=O)NCCN3CCCCC3C)c(C)o2)cc1OC (stereo not given)	ALR H2O2 inh 100
COc1ccccc1C(=O)OCC(=O)Nc1ccc(OC(F)F)cc1	none
Cc1ccccc1NS(=O)(=O)c1nnc(NC(=O)C(C)C)s1	none (no result: ALR H2O2 inh)
Cc1ccc(N2C(=O)c3cccc4cccc(c34)C2=O)cc1	none
O=C(COc1ccc(S(=O)(=O)N2CCOCC2)cc1)N1CCN(c2ccccc2)CC1	none
COc1ccc(-c2nc(CS(=O)CC(=O)N3CCN(C)CC3)c(C)o2)cc1OC (stereo not given)	ALR H2O2 inh 99
COc1ccc(CNS(=O)(=O)c2ccc(-c3ccc(=O)[nH]n3)s2)cc1OC	none
Cc1ccc(CN2CCSc3ccc(C(=O)NCc4ccccn4)cc32)cc1	ALR H2O2 inh 98
COC(=O)CSc1[nH]c2ccccc2c1[N+](=O)[O-]	ALR H2O2 inh 100
CC(C)(C)c1ccc(C(=O)C2CCCN(C(=O)CN3CCCC3=O)C2)cc1 (stereo not given)	none
CCc1ccccc1N1CC(C(=O)N2Cc3ccccc3CC2C(N)=O)CC1=O (stereo not given)	none (no result: AI-2 QS mod, CHT inh, CHT PAM)
N#C/C(=C\c1ccccc1C(F)(F)F)C(=O)Nc1ccccc1	ALR H2O2 inh 90
Oc1ccccc1N1CCN(c2ncccn2)CC1	ALR H2O2 inh 99.0

Bioassay records (PubChem BioAssay)
